# Test results from PubChem BioAssay.
# Active and inactive are the calls of the source. Unless noted, how the calls were made is not given here.
# How the values were obtained:
# [1] = test system: Wnt5a (protein binding on small-molecule microarray); assay: small molecules binding Wnt5a protein – biophysical, small-molecule microarray, 635/667 nm fluorescence, primary screen (AID 1142); conditions: 635 nm fluorescence, higher = more signal;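 further: fluorescence read at 667 nm with signal to noise per printed feature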
# [2] = ATP-based viability of Huh7 replicon cells – cell-based, CellTiter-Glo luminescence, basal, 48 h, cytotoxicity control for HCV replication inhibitor project, primary screen (AID 1143); conditions: higher = more signal, called active from +8 up or from −8 down;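 further: Huh7 hepatoma cells carrying a hepatitis C replication reporter with no stimulus; test concentration not given here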
# [3] = Pseudomonas biofilm growth suppression – PAO1 strain, BacTiter-Glo luminescence, LB-PBS, primary screen (AID 1144); conditions: P. aeruginosa PAO1 biofilm, 12 h, higher = more signal
# [4] = basal CRE-LacZ reporter activity in PC12 – cell-based, unstimulated, primary screen (AID 1145); conditions: no forskolin, luminescence, 4.5 h, higher = more signal, called active from +8 up or from −8 down
# [5] = forskolin-driven CRE-LacZ activity in PC12 – cell-based, CRE-LacZ reporter, forskolin-stimulated, primary screen (AID 1146); conditions: luminescence, 4.5 h, higher = more signal, called active from +8 up or from −8 down;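 further: PC12 cells with 6xCRE LacZ reporter stimulated by forskolin 10 µM; beta-galactosidase reporter signal reflecting CREB driven transcription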
# [6] = biological target: Streptavidin (Streptomyces avidinii) (UniProt P22629); assay: compounds binding control protein streptavidin – biophysical, small-molecule microarray, 635/667 nm fluorescence, artefact control for SMM compound annotation, primary screen (AID 1147); conditions: higher = more signal;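 further: signal reflects streptavidin binding to arrayed compounds as a control protein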
# Streptavidin (Streptomyces avidinii), sequence (P22629 whole entry, looked up): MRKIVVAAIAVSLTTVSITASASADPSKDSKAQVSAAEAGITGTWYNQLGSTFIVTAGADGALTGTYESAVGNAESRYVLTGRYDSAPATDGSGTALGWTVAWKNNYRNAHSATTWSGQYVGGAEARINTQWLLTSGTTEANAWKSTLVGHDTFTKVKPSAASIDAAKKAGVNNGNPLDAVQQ
# [7] = probe aInhba binding on compound microarray – biochemical, small-molecule microarray, 635/667 nm fluorescence, primary screen (AID 1148); conditions: higher = more signal;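 further: score merges 667nm spot fluorescence with signal-to-noise for antibody binding to printed compounds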
# Torsin-1A (Homo sapiens) [8] = biological target: Torsin-1A (Homo sapiens) (UniProt O14656); assay: TOR1A wild-type binding on microarray – cell lysate, small-molecule microarray, lysate, 635/667 nm, primary screen (AID 1149); conditions: COS7 hTOR1A-WT lysate, 635 nm fluorescence, higher = more signal
# Torsin-1A (Homo sapiens), sequence (O14656 whole entry, looked up): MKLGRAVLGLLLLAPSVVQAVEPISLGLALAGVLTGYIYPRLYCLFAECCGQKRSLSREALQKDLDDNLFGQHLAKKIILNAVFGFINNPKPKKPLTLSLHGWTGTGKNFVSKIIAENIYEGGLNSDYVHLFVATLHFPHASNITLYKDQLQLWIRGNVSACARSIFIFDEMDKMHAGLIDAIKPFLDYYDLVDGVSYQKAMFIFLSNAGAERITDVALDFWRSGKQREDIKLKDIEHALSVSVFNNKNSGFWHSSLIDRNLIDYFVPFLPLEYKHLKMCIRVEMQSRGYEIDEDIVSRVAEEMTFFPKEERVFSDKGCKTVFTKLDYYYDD
# Torsin-1A (Homo sapiens) [9] = biological target: Torsin-1A (Homo sapiens) (UniProt O14656); assay: torsin A mutant lysate binding on microarrays – cell lysate, small-molecule microarray, COS7 lysate, 635/667 nm fluorescence, primary screen (AID 1150); conditions: COS7 hTOR1A mutant lysate, 635 nm fluorescence, higher = more signal;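 further: score pools 667 nm emission and signal to noise measuring lysate protein binding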
# [10] = test system: Sonic hedgehog protein (Shh); assay: Sonic hedgehog microarray binding compounds – biochemical, small-molecule microarray, 635/667 nm fluorescence, primary screen (AID 1151); conditions: 635 nm fluorescence, higher = more signal;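 further: Shh protein binding to compounds spotted on small-molecule microarray slides; score combines spot fluorescence intensity with signal-to-noise across triplicate slides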
# [11] = optical density shifts of acrAB sulA E. coli – strain DRC41, OD650, 48 h, E. coli filamentation inducer project, primary screen (AID 1152); conditions: higher = more signal, called active from +8 up or from −8 down;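 further: E. coli MC1000 strain DRC41 lacking acrAB efflux pump and sulA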
# [12] = probe aLefty1 binding on compound microarray – biochemical, small-molecule microarray, 635/667 nm fluorescence, primary screen (AID 1153); conditions: higher = more signal;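 further: score merges spot fluorescence with signal-to-noise ratio from the scanned slide images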
# [13] = plasmodial surface anion channel blockers, osmotic lysis – cell-based, P. falciparum Indochina, OD700, 1 h, primary screen (AID 1154); conditions: P. falciparum Indochina infected RBC osmotic lysis, higher = more signal, called active from +8 up or from −8 down
# [14] = plasmodial surface anion channel blockers, osmotic lysis – cell-based, P. falciparum Indochina, OD700, 2 h, primary screen (AID 1155);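 further: lysis reports solute entry through the parasite surface anion channel PSAC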; conditions: P. falciparum Indochina infected erythrocytes, higher = more signal, called active from +8 up or from −8 down
# [15] = changes in parasitized red cell lysis, either direction – P. falciparum Indochina, OD700, 3 h, PSAC antagonist project, primary screen (AID 1156); conditions: P. falciparum-infected erythrocytes, osmotic lysis, higher = more signal, called active from +8 up or from −8 down
# [16] = plasmodial surface anion channel blockers, osmotic lysis – cell-based, P. falciparum Indochina, OD700, 18 h, primary screen (AID 1157); conditions: P. falciparum Indochina infected erythrocytes, osmotic lysis OD700, 18 h; higher = more signal, called active from +8 up or from −8 down
# [17] = S6 kinase pathway phospho-S6 level changes – cell-based, A549, cytoblot, luminescence, serum-stimulated, primary screen (AID 1158); conditions: 5 h, higher = more signal;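 further: serum-stimulated A549 lung adenocarcinoma cells; signal is phosphorylated S6 detected by cytoblot immunostaining with HRP secondary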
# [18] = biological target: NADPH oxidase 2 (Homo sapiens) (UniProt P04839); assay: compounds shifting NOX2 Amplex Red fluorescence – cell-based, HEK293-NOX2, PMA-stimulated, NOX inhibitor project, primary screen (AID 1159); conditions: 45 min, higher = more signal, called active from +8 up or from −8 down; further: test concentration not given here
# NADPH oxidase 2 (Homo sapiens), sequence (P04839 whole entry, looked up): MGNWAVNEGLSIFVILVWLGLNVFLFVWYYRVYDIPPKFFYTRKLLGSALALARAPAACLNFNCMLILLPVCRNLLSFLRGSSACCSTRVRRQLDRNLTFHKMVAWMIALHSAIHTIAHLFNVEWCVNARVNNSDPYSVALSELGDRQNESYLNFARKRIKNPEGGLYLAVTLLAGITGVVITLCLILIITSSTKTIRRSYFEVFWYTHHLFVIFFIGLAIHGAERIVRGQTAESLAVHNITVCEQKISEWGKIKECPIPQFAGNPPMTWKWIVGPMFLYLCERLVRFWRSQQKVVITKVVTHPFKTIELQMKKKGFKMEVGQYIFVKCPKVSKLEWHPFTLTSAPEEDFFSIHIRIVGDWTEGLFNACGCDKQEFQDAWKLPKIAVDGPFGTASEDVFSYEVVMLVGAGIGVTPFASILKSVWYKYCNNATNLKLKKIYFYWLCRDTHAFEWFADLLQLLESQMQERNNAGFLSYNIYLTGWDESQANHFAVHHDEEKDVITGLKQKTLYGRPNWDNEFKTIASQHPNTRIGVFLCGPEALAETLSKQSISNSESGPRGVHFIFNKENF
# [19] = biological target: NADPH oxidase 4 (Homo sapiens) (UniProt Q9NPH5); assay: compounds shifting NOX4 Amplex Red fluorescence – cell-based, HEK293-NOX4, tetracycline-induced, NOX inhibitor project, primary screen (AID 1160); conditions: HEK293-NOX4, Amplex Red H2O2 fluorescence, 45 min; higher = more signal, called active from +8 up or from −8 down
# NADPH oxidase 4 (Homo sapiens), sequence (Q9NPH5 whole entry, looked up): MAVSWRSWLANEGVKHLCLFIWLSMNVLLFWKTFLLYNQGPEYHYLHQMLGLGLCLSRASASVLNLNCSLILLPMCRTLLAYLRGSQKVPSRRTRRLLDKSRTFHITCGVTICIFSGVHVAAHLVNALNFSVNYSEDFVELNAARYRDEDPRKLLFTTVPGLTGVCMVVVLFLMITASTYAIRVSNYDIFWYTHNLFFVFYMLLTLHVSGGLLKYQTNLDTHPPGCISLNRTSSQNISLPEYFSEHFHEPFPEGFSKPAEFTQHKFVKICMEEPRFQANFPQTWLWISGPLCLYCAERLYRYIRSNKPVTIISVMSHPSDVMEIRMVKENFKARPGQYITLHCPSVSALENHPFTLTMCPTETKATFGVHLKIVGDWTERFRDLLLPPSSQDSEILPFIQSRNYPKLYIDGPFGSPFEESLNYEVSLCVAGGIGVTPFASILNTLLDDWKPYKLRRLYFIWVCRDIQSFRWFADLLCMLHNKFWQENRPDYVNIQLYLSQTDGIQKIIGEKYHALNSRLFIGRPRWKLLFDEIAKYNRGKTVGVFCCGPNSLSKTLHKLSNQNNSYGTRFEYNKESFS
# [20] = biological target: NADPH oxidase 5 (Homo sapiens) (UniProt Q96PH1); assay: compounds shifting NOX5 Amplex Red fluorescence – cell-based, HEK293-NOX5, NOX inhibitor project, primary screen (AID 1161); conditions: HEK293-NOX5, ionomycin, 45 min, higher = more signal
# NADPH oxidase 5 (Homo sapiens), sequence (Q96PH1 whole entry, looked up): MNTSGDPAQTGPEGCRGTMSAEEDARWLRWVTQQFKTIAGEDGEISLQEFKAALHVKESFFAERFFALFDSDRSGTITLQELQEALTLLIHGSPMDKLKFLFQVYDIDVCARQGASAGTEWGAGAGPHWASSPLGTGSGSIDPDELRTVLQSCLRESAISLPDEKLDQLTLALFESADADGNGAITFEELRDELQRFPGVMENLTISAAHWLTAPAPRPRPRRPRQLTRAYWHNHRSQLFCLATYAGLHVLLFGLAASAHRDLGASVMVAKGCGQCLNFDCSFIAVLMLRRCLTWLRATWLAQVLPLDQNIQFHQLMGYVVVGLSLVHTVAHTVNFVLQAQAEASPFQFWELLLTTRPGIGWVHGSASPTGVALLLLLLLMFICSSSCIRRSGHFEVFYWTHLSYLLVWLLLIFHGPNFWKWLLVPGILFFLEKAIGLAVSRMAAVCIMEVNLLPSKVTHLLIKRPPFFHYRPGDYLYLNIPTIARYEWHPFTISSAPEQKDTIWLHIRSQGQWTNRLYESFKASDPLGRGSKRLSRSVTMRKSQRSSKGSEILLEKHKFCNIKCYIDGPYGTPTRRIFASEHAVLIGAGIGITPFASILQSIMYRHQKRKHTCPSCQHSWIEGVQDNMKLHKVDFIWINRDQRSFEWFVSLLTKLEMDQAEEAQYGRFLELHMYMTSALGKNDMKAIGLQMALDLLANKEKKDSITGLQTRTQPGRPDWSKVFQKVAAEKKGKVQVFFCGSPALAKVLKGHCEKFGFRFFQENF
SMILES,composite z-score [1],z-score [2],z-score [3],z-score [4],z-score [5],composite z-score [6],composite z-score [7],composite z-score (Torsin-1A (Homo sapiens) [8]),composite z-score (Torsin-1A (Homo sapiens) [9]),composite z-score [10],z-score [11],composite z-score [12],z-score [13],z-score [14],z-score [15],z-score [16],z-score [17],z-score [18],z-score [19],z-score [20]
Cc1ccc(S[C@]2(C(=O)NCCCN(C)C)CC(=O)N(C3Cc4ccccc4C3)[C@@H]2c2ccc(CO)cc2I)cc1,-0.283,-1.5 (inactive),0.505 (inactive),0.155 (inactive),2.5 (inactive),0.372,-0.182,-1.5,-1.04,-0.348,-0.759 (inactive),-0.0882,4.32 (inactive),0.903 (inactive),0.925 (inactive),0.352 (inactive),-0.0249,0.914 (inactive),-1.12 (inactive),2.56
COCCOC(=O)N1C(=O)[C@@]2(c3cc(C#CCCO)ccc31)[C@H](C(N)=O)[C@H]1C(=O)O[C@H](c3ccccc3)[C@H](c3ccccc3)N1[C@@H]2c1ccccc1OCCO,0.119,-3.54 (inactive),0.00875 (inactive),0.0695 (inactive),-0.29 (inactive),0.612,0.017,0.69,0.791,1.13,-0.3 (inactive),-0.147,12.2 (active),2.47 (inactive),1.99 (inactive),0.68 (inactive),1.02,1.51 (inactive),0.755 (inactive),0.594
C=CCNC(=O)[C@H]1[C@@H]2C(=O)O[C@@H](c3ccccc3)[C@@H](c3ccccc3)N2[C@@H](c2ccc(OCCO)cc2)[C@]12C(=O)Nc1ccc(C#CC3(O)CCCCCC3)cc12,0.564,-3.3 (inactive),0.15 (inactive),-0.329 (inactive),0.566 (inactive),0.618,0.108,0.406,0.564,1.31,0.803 (inactive),0.523,2.48 (inactive),1.54 (inactive),-0.441 (inactive),0.311 (inactive),0.977,1.94 (inactive),1.18 (inactive),0.902
CC1CC/C=C\[C@H]2OC34C=CCN(CCN5CCOCC5)C(=O)[C@H]3N(CCCO)C(=O)[C@@H]4C2C(=O)O1 (stereo not given in full),-0.239,0.0123 (inactive),1.13 (inactive),-0.887 (inactive),-0.0703 (inactive),-0.601,-0.154,-0.0243,0.0876,0.624,-0.576 (inactive),-0.0518,0.811 (inactive),0.354 (inactive),-0.513 (inactive),0.136 (inactive),1.38,0.638 (inactive),-1.71 (inactive),0.947
CCN(CC)c1ccc(N2CC=CC34O[C@@H]5C=CCCOC(=O)C5[C@H]3C(=O)N(C(C)CO)[C@@H]4C2=O)cc1 (stereo not given in full),-0.188,0.0396 (inactive),1.25 (inactive),1.01 (inactive),-0.0386 (inactive),-0.638,0.166,0.0632,-0.194,1.53,-0.627 (inactive),0.138,3.66 (inactive),0.493 (inactive),0.988 (inactive),0.353 (inactive),-0.465,-0.748 (inactive),0.447 (inactive),0.772
C=CCOC(=O)[C@H]1[C@@H]2C(=O)O[C@@H](c3ccccc3)[C@@H](c3ccccc3)N2[C@@H](c2ccc(OCCOC(=O)[C@@H]3C[C@@H]4C(=O)N[C@@H](CCCCNC(C)=O)C(=O)N4[C@@H]3c3cccc(OCCO)c3)cc2)[C@]12C(=O)Nc1ccccc12,0.455,-0.08 (inactive),-0.295 (inactive),-0.118 (inactive),-0.656 (inactive),-0.35,-0.0342,1.2,1.3,1.54,-0.637 (inactive),0.082,3.6 (inactive),1.34 (inactive),2.28 (inactive),0.621 (inactive),-0.52,1.83 (inactive),1.4 (inactive),0.618
C=CCOC(=O)[C@@H]1[C@H]2C(=O)O[C@H](c3ccccc3)[C@H](c3ccccc3)N2[C@H](c2ccc(OCCOC(=O)[C@H]3C[C@H]4C(=O)N5CCC[C@H]5C(=O)N4[C@H]3c3cccc(OCCO)c3)cc2)[C@@]12C(=O)Nc1ccc(I)cc12,0.473,0.0351 (inactive),-0.699 (inactive),0.545 (inactive),-0.206 (inactive),0.502,-0.0552,0.438,0.618,1.97,-0.565 (inactive),-0.101,1.72 (inactive),1.39 (inactive),-0.341 (inactive),0.84 (inactive),-0.101,0.929 (inactive),0.788 (inactive),0.32
COc1ccc([Si](C)(C)[C@@H]2[C@@H](CC(=O)N3Cc4ccccc4C[C@H]3CO)O[C@]3(C(=O)N(Cc4cccc(N5CCOC5=O)c4)c4ccccc43)[C@H]2C)cc1,0.244,-4.12 (inactive),0.291 (inactive),-0.491 (inactive),-0.318 (inactive),-0.281,-0.0581,0.846,0.737,2.11,-0.207 (inactive),0.647,5.29 (inactive),1.06 (inactive),0.599 (inactive),0.548 (inactive),0.114,-2.65 (inactive),1.1 (inactive),-1.02
